Experimental data taken from PMC10668032, “Altered binding affinity of SIX1-Q177R correlates with enhanced WNT5A and WNT pathway effector expression in Wilms tumor”.
Over roughly 33,000 sequences, “e-score” has its median near -0.05; the highest 2% begin near 0.38. For the sample, the highest values were picked, then their nearest neighbours and some sequences at random.

Each sequence was assayed against T1, SIX1-Q177R homeodomain (human, UniProt Q15475 108-198, Q177R) (assay: universal protein binding microarray; Universal all-10-mer PBM (8x60K, AMADID 030236), 300 nM GST-tagged protein, Alexa Fluor 488 anti-GST; buffer, salt, pH and temperature not stated (as in Berger); high values mean tight binding). Settings: protein: ivt; tags: N-terminal GST; dsDNA, one strand shown.
T1 sequence: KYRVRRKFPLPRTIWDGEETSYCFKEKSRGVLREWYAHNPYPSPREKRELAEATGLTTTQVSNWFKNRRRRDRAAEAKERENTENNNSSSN
Procedure, shortened: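 After in vitro transcription/translation, GST-tagged homeodomains were quantified against a recombinant GST standard curve by anti-GST western blot. They were then placed in duplicate at 300 nM final concentration on universal 'all 10-mer' protein binding microarrays of 8×60K format.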
For GAGGTGCA, the binding signal was 0.192 ± 0.0287 E-score.
For ACGCCCCT, the binding signal was 0.205 ± 0.0263 E-score.
With ACAGTACA the binding signal was 0.203 ± 0.0245 E-score.
For ACACGTTA, the binding signal was 0.297 ± 0.0383 E-score.
GACACTGC gave a binding signal of 0.4326 ± 0.00138 E-score.
Sequence ACCCCCGC has a binding signal of 0.318 ± 0.046 E-score.
With ACACACCC the binding signal was 0.39 ± 0.0201 E-score.
ACGCCCAC showed a binding signal of 0.208 ± 0.00669 E-score.
With GCGTGTTA the binding signal was 0.387 ± 0.0267 E-score.
For ATTGACTC, the binding signal was 0.162 ± 0.0495 E-score.
AGGTGTCG showed a binding signal of 0.4794 ± 0.00471 E-score.
Work on CGGGTTCA yielded a binding signal of 0.175 ± 0.04 E-score.
AGGGTTAC gave a binding signal of 0.162 ± 0.0418 E-score.
CACCCTCG showed a binding signal of 0.349 ± 0.0215 E-score.
In the case of GATACTCC, the binding signal is reported as 0.223 ± 0.00252 E-score.
CGGTGCGA gave a binding signal of 0.155 ± 0.0742 E-score.
Sequence ACCCTGTA has a binding signal of 0.153 ± 0.0186 E-score.
ACACGAGT was tested, and the binding signal was 0.4013 ± 0.00247 E-score.
Work on CACCCCCA yielded a binding signal of 0.368 ± 0.0341 E-score.
CCCCTTAC showed a binding signal of 0.245 ± 0.00846 E-score.
Work on GTGTTTTA yielded a binding signal of 0.361 ± 0.026 E-score.
CCTACACC showed a binding signal of 0.4819 ± 0.00223 E-score.
For CGTGTCTC, the binding signal was 0.338 ± 0.00573 E-score.
For CCCAGGCG, the binding signal was 0.167 ± 0.0378 E-score.
GTGTGTCA gave a binding signal of 0.369 ± 0.0056 E-score.
AACTACAC gave a binding signal of 0.445 ± 0.0094 E-score.
With CGACTCCC the binding signal was 0.263 ± 0.056 E-score.
CAGGTACA was tested, and the binding signal was 0.187 ± 0.0255 E-score.
With CCCGCCAC the binding signal was 0.195 ± 0.0268 E-score.
For CACTGTAC, the binding signal was 0.194 ± 0.0212 E-score.
With TAATCACA the binding signal was 0.213 ± 0.0222 E-score.
With CAGTGTCG the binding signal was 0.444 ± 0.0154 E-score.
Work on ACCGACTC yielded a binding signal of 0.204 ± 0.0477 E-score.
In the case of ACCAACGA, the binding signal is reported as 0.187 ± 0.00325 E-score.
With GCGGAGTA the binding signal was 0.241 ± 0.0385 E-score.
In the case of CCGACTCG, the binding signal is reported as 0.159 ± 0.0511 E-score.
ACTATACG was tested, and the binding signal was 0.178 ± 0.015 E-score.
Work on CTCAACAC yielded a binding signal of 0.393 ± 0.0141 E-score.
Sequence CACCCATC has a binding signal of 0.277 ± 0.0196 E-score.
CCCCCAGG was tested, and the binding signal was 0.213 ± 0.0301 E-score.
Sequence CACTACAG has a binding signal of 0.196 ± 0.0315 E-score.
CCACTTGC gave a binding signal of 0.163 ± 0.00866 E-score.
For ACACCGCC, the binding signal was 0.4737 ± 0.0034 E-score.
Work on AACAGTGT yielded a binding signal of 0.323 ± 0.0244 E-score.
Work on CACCGGGA yielded a binding signal of 0.176 ± 0.00643 E-score.
In the case of GCAGTGTA, the binding signal is reported as 0.415 ± 0.0107 E-score.
Work on AGTGTAAC yielded a binding signal of 0.419 ± 0.0327 E-score.
ACCGCACC showed a binding signal of 0.247 ± 0.013 E-score.
Work on CTCCCCGC yielded a binding signal of 0.168 ± 0.0157 E-score.
With GGGTACTA the binding signal was 0.224 ± 0.00292 E-score.
With ACCATACA the binding signal was 0.3199 ± 0.00166 E-score.
For TCCTTACA, the binding signal was 0.222 ± 0.0176 E-score.
Sequence ATACACTC has a binding signal of 0.369 ± 0.0201 E-score.
GAGTCACC was tested, and the binding signal was 0.157 ± 0.0094 E-score.
GAGTGTGC showed a binding signal of 0.184 ± 0.00494 E-score.
